The nature of assay [1]: nuclear p53 accumulation, HPV+ cells – imaging, p53-positive nuclei imaging, 24 h, 48 h (AID 1508601). The note with it: 24/48 h.
Assay [2] addresses Cellular tumor antigen p53 (Homo sapiens) (UniProt P04637). The description is as above. The following applies: 24/48 h, stronger effect = higher value.
The mark [3] stands for this setting: measured here: cell number at 24 h, Library stock concentration: 10 mM.
[4] abbreviates: measured here: cell number at 48 h, Library stock concentration: 10 mM.
Setting [5] is: Library stock concentration: 10 mM.
[6] abbreviates: measured here: p53 positive nuclei at 24 h, Library stock concentration: 10 mM.
Where [7] appears, read: measured here: cell number at 24 h, concentration not given here.
Where [8] appears, read: measured here: cell number at 48 h, concentration not given here.
Where [9] appears, read: measured here: p53 positive nuclei at 24 h, concentration not given here.
Setting [10] is: measured here: cell number at 24 h, Library stock concentration: 3.33 mM.
Setting [11] is: measured here: cell number at 48 h, Library stock concentration: 3.33 mM.
Where [12] appears, read: Library stock concentration: 3.33 mM.
[13] abbreviates: measured here: p53 positive nuclei at 24 h, Library stock concentration: 3.33 mM.

The structures appear in SMILES notation. Several values for one entry are separate records, joined by “and”; a condition that tells them apart may be missing. Equal entries are not always repeated. Out of some 5,700 compounds screened, about 85 (1%) were called active. Rule as the data show it: active = p53-positive nuclei above about 36% (passing the limit was not always enough); inactive = the rest. The sample as a whole holds a higher share of actives than the screen did. Some structures have more than one record in an assay (separate samples or runs), and their calls can disagree.

Sequence of Cellular tumor antigen p53 (Homo sapiens) (P04637 whole entry, looked up): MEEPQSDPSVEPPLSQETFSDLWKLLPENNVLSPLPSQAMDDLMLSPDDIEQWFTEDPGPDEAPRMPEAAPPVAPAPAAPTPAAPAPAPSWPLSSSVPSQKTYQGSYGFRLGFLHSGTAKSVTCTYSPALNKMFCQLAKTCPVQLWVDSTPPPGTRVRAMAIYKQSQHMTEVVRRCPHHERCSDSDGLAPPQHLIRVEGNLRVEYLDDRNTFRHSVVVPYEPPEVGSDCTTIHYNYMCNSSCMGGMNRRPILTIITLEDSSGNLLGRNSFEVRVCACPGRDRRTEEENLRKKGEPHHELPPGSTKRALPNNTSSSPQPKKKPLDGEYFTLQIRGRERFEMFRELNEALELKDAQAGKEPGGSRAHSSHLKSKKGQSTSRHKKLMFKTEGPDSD

Take `CC1=C(O)C(=O)C=C2C1=CC=C1[C@@]2(C)CC[C@@]2(C)C3C[C@](C)(C(=O)O)CC[C@]3(C)CC[C@]12C` (stereo partly drawn): the nuclei count, normalised amounted to 117% in assay [1] (measured here: cell number at 24 h, Library stock concentration: 46 uM); 114% in assay [1] (measured here: cell number at 24 h, Library stock concentration: 278 uM); 57.4% in assay [1] (measured here: cell number at 24 h, Library stock concentration: 1.67 mM); 47.5% in assay [1] (setting [3]); 112% in assay [1] (measured here: cell number at 48 h, Library stock concentration: 46 uM); 104% in assay [1] (measured here: cell number at 48 h, Library stock concentration: 278 uM). Also, the nuclei count, normalised turned out to be 48.7% in assay [1] (measured here: cell number at 48 h, Library stock concentration: 1.67 mM) and 31.9% in assay [1] (setting [4]). Moreover, the p53-positive nuclei, normalised in assay [2] (Library stock concentration: 46 uM) was 0.197% (inactive); in assay [2] (Library stock concentration: 278 uM), 0.188% (inactive); in assay [2] (Library stock concentration: 1.67 mM), 8.51% (inactive); in assay [2] (setting [5]), 26.6% (inactive); in assay [2] (measured here: p53 positive nuclei at 24 h, Library stock concentration: 46 uM) it was -0.0305%; in assay [2] (measured here: p53 positive nuclei at 24 h, Library stock concentration: 278 uM) it was -0.0276%. For the same compound, the p53-positive nuclei, normalised in assay [2] (measured here: p53 positive nuclei at 24 h, Library stock concentration: 1.67 mM) was 9.81%; in assay [2] (setting [6]) it was 29.3%.

On to `CC1=C(O)C(=O)C=C2C1=CC=C1[C@@]2(C)CC[C@@]2(C)[C@@H]3C[C@](C)(C(=O)O)CC[C@]3(C)CC[C@]12C`, for which the nuclei count, normalised is 88.7% and 27% in assay [1] (setting [7]); 109% and 15.7% in assay [1] (setting [8]). Further, the p53-positive nuclei, normalised was 0.0329% (inactive) and 96.6% (active) in assay [2] (concentration not given here); 0.225% and 93.4% in assay [2] (setting [9]).

`CC1=C(O)C(=O)C=C2C1=CC=C1[C@@]2(C)CCC2(C)C3C[C@](C)(C(=O)O)CC[C@]3(C)CC[C@]12C` (stereo partly drawn): the nuclei count, normalised in assay [1] (measured here: cell number at 24 h, Library stock concentration: 80 uM) is 94.9%; in assay [1] (measured here: cell number at 24 h, Library stock concentration: 400 uM) it was 109%; in assay [1] (measured here: cell number at 24 h, Library stock concentration: 2 mM), 92%; in assay [1] (setting [3]), 46.3%; in assay [1] (measured here: cell number at 48 h, Library stock concentration: 80 uM) it was 95.5%; in assay [1] (measured here: cell number at 48 h, Library stock concentration: 400 uM) it was 109%. For the same compound, the nuclei count, normalised in assay [1] (measured here: cell number at 48 h, Library stock concentration: 2 mM) is 91.7%; in assay [1] (setting [4]), 28.8%. Besides, the p53-positive nuclei, normalised in assay [2] (Library stock concentration: 80 uM) is 0.0324% (inactive); in assay [2] (Library stock concentration: 400 uM) it was 0.159% (inactive); in assay [2] (Library stock concentration: 2 mM), 0.635% (inactive); in assay [2] (setting [5]) it was 9.53% (inactive); in assay [2] (measured here: p53 positive nuclei at 24 h, Library stock concentration: 80 uM) it was 0.113%; in assay [2] (measured here: p53 positive nuclei at 24 h, Library stock concentration: 400 uM), 0.398%. Also, the p53-positive nuclei, normalised in assay [2] (measured here: p53 positive nuclei at 24 h, Library stock concentration: 2 mM) is 0.116%; in assay [2] (setting [6]), 10.2%.

With `CCCCCCCCCCCC[N+](C)(C)CCOc1ccccc1`, the nuclei count, normalised was found to be 115% in assay [1] (setting [10]) and 110% in assay [1] (setting [11]). The p53-positive nuclei, normalised in assay [2] (setting [12]) was -0.174% (inactive); in assay [2] (setting [13]), -0.284%.

As to `CCCCC/C=C\C/C=C\C/C=C\C/C=C\CCCCOC(CO)CO`, the nuclei count, normalised in assay [1] (setting [7]) is 104%; in assay [1] (setting [8]), 111%. In addition, the p53-positive nuclei, normalised in assay [2] (concentration not given here) is 0.099% (inactive); in assay [2] (setting [9]) it was 0.34%.

On to `CC=C(C)C(=O)NC(c1ccccc1)C(O)C(=O)OC1C[C@@]2(O)C(OC(=O)c3ccccc3)[C@@H]3[C@]4(OC(C)=O)COC4CC(O)[C@@]3(C)C(=O)C(OC(C)=O)C(=C1C)C2(C)C` (stereo partly drawn), for which the figures for the nuclei count, normalised in assay [1] (setting [10]) and in assay [1] (setting [11]) were 33.5% and 28.1%, respectively. Besides, the p53-positive nuclei, normalised is 1.63% (inactive) in assay [2] (setting [12]) and -0.0935% in assay [2] (setting [13]).

Take `OC1CN2CCC(O)[C@H]2C(O)C1O` (stereo partly drawn): the nuclei count, normalised in assay [1] (measured here: cell number at 24 h, Library stock concentration: 500 nM) came out at 98.9%; in assay [1] (measured here: cell number at 24 h, Library stock concentration: 1.5 uM), 116%; in assay [1] (measured here: cell number at 24 h, Library stock concentration: 4.6 uM), 110%; in assay [1] (measured here: cell number at 24 h, Library stock concentration: 13.7 uM), 107%; in assay [1] (measured here: cell number at 24 h, Library stock concentration: 41 uM), 109%; in assay [1] (measured here: cell number at 24 h, Library stock concentration: 123 uM), 108%. Moreover, the nuclei count, normalised in assay [1] (measured here: cell number at 24 h, Library stock concentration: 370 uM) stood at 107%; in assay [1] (measured here: cell number at 24 h, Library stock concentration: 1.111 mM) it was 107%; in assay [1] (measured here: cell number at 24 h, Library stock concentration: 3.333 mM), 105%; in assay [1] (setting [3]), 105%; in assay [1] (measured here: cell number at 48 h, Library stock concentration: 500 nM), 102%; in assay [1] (measured here: cell number at 48 h, Library stock concentration: 1.5 uM), 111%. Further, the nuclei count, normalised is 108% in assay [1] (measured here: cell number at 48 h, Library stock concentration: 4.6 uM); 105% in assay [1] (measured here: cell number at 48 h, Library stock concentration: 13.7 uM); 110% in assay [1] (measured here: cell number at 48 h, Library stock concentration: 41 uM); 108% in assay [1] (measured here: cell number at 48 h, Library stock concentration: 123 uM); 106% in assay [1] (measured here: cell number at 48 h, Library stock concentration: 370 uM); 102% in assay [1] (measured here: cell number at 48 h, Library stock concentration: 1.111 mM). Besides, the nuclei count, normalised in assay [1] (measured here: cell number at 48 h, Library stock concentration: 3.333 mM) was 106%; in assay [1] (setting [4]) it was 104%. For the same compound, the p53-positive nuclei, normalised in assay [2] (Library stock concentration: 500 nM) is -0.0904% (inactive); in assay [2] (Library stock concentration: 1.5 uM) it was 0.192% (inactive); in assay [2] (Library stock concentration: 4.6 uM), 0.0933% (inactive); in assay [2] (Library stock concentration: 13.7 uM) it was -0.133% (inactive); in assay [2] (Library stock concentration: 41 uM), -0.107% (inactive); in assay [2] (Library stock concentration: 123 uM) it was 0.0873% (inactive). For the same compound, the p53-positive nuclei, normalised in assay [2] (Library stock concentration: 370 uM) was 0.261% (inactive); in assay [2] (Library stock concentration: 1.111 mM) it was -0.0118% (inactive); in assay [2] (Library stock concentration: 3.333 mM), 0.175% (inactive); in assay [2] (setting [5]), -0.135% (inactive); in assay [2] (measured here: p53 positive nuclei at 24 h, Library stock concentration: 500 nM) it was -0.068%; in assay [2] (measured here: p53 positive nuclei at 24 h, Library stock concentration: 1.5 uM) it was 0.213%. Moreover, the p53-positive nuclei, normalised is -0.135% in assay [2] (measured here: p53 positive nuclei at 24 h, Library stock concentration: 4.6 uM); -0.189% in assay [2] (measured here: p53 positive nuclei at 24 h, Library stock concentration: 13.7 uM); 0.0835% in assay [2] (measured here: p53 positive nuclei at 24 h, Library stock concentration: 41 uM); 0.197% in assay [2] (measured here: p53 positive nuclei at 24 h, Library stock concentration: 123 uM); 0.0352% in assay [2] (measured here: p53 positive nuclei at 24 h, Library stock concentration: 370 uM); -0.189% in assay [2] (measured here: p53 positive nuclei at 24 h, Library stock concentration: 1.111 mM). Moreover, the p53-positive nuclei, normalised in assay [2] (measured here: p53 positive nuclei at 24 h, Library stock concentration: 3.333 mM) was -0.0741%; in assay [2] (setting [6]), 0.108%.
